This is an account of results in PubChem BioAssay AID2315 (National Center for Advancing Translational Sciences (NCATS), 2010).

The structures appear in SMILES notation. The campaign covered roughly 290,000 compounds. About 27,000 (9.3%) were called active. Cut-off read from the data, not from the text of the source: active = inhibition mostly above about 28% (no sharp cut-off); inactive = mostly below about 43%. The full list was thinned out, with actives kept by preference.

This experiment is described as follows: A qHTS for Small Molecule Inhibitors of Shiga Toxin. Note: 0% is about no effect. The following applies: Vero cells, Shiga toxin protein synthesis inhibition reporter; at 38.7 µM, stronger effect = higher value. (In general: In qHTS, concentration-response curves come from the screen itself.)
Take `OCCN1CCN(c2nnc(-c3ccccc3)c3ccccc23)CC1`: the inhibition was -4.9% (inactive).
In the case of `CCOc1ccccc1/C=N/Nc1nc2ccccc2o1` it was 49% (active); in that of `CCc1c(C)nc2cc(C)[nH]n2c1=O`, 0.52% (inactive).
Then `CC(C)OC(=O)c1ccc(COc2ccc3ccc(=O)oc3c2)o1`, with 56.4% (active).
Then `CCCc1nn(C)c2c(=O)[nH]c(-c3cc(S(N)(=O)=O)ccc3OCC)nc12`, with -4.47% (inactive).
Take `COc1ccc(Cl)cc1-n1c(=S)sc2c(=O)n(-c3ccc(F)cc3)c(SCC(=O)O)nc21`: the inhibition was 19.4% (inactive).
Then `CSc1nccc(NC(=O)c2ccc(C(C)(C)C)cc2)n1`, with 71.6% (active); and `Cc1ccc(S(=O)(=O)N(C)CC(=O)OCC(=O)Nc2ccccc2)cc1`, with 10.4% (inactive); and `Cc1ccc(-c2csc(NC(=O)c3cnccn3)n2)cc1C`, with 8.33% (inactive).
As for `O=C(c1ccc(S(=O)(=O)N2CCCC2)cc1)N1CCN(c2ccccc2F)CC1`, the inhibition was -13.1% (inactive).
Then `COCCNC(=O)C1CCN(C(=O)C2CC(=O)N(c3ccc(C)cc3)C2)CC1` (centres undefined), with -14.7% (inactive).
For `COc1ccc(Cc2nnc(SC)[nH]c2=O)cc1`, the inhibition was -10.4% (inactive).
In the case of `Cc1ccc(Nc2nc(N)nc(CSc3nnc(C)s3)n2)cc1` it was 97.7% (active); in that of `O=C(Nc1ccncc1)c1ccccc1[N+](=O)[O-]`, 5.85% (inactive).
Then `N#C/C=C/N1CCN(Cc2ccc3c(c2)OCO3)CC1`, with -6.62% (inactive).
Then `CC(C)NS(=O)(=O)c1ccc(OCC(=O)NC2CCCCCC2)cc1`, with -16.9% (inactive); and `NC(=O)C(Cc1ccccc1)NC(=O)C12CC3CC(CC(C3)C1)C2` (centres undefined), with -10.9% (inactive); and `Cc1[nH]c2ccccc2c1C(=O)COC(=O)c1c(-c2ccccc2)noc1C`, with -2.62% (inactive).
As for `CCOC(=O)c1ccccc1NC(=O)CSc1nc2ccccc2c(=O)[nH]1`, the inhibition was -5.65% (inactive).
As to `CCOc1ccc(N/C(N)=N/c2nc(C)c(C)c(=O)[nH]2)cc1`, the inhibition is 0.318% (inactive).
Then `CCOc1cc(C)ccc1OCc1nnc(SCC(=O)Nc2cccc(C(=O)O)c2)n1-c1ccccc1`, with 9.89% (inactive).
In the case of `COc1ccc2[nH]c(=O)c(-c3noc(-c4ccc(F)cc4)n3)cc2c1` it was 69.3% (active); in that of `CCN(C(=O)CSc1nnc(-c2ccncc2)o1)c1ccccc1`, -4.1% (inactive).
In the case of `CCOc1ccccc1NC(=O)C1CCCN(S(=O)(=O)c2ccccc2)C1` (centres undefined) it was -4.05% (inactive); in that of `Cc1[nH]c2ccc(C(=O)N3CCN(C)CC3)cc2c1C`, 45.9% (active); in that of `NC(=O)c1ccc(Nc2ccc3nonc3c2[N+](=O)[O-])cc1`, -16.8% (inactive).
`Nc1nc(-c2ccccc2)cc(-c2ccccc2)n1`: the inhibition was 30.7% (active).
Regarding `COCCn1c(SCC(=O)N2CCCCCC2)nc2c(c1=O)SCC2`, the inhibition is -16.9% (inactive).
Then `Cc1nc(C(=O)NCc2ccccc2)sc1C1(C)CC(c2cccnc2)=NO1` (centres undefined), with -4.88% (inactive); and `CCC(C)N1C(=O)S/C(=C/c2ccc(Sc3nc4ccccc4[nH]3)o2)C1=O` (centres undefined), with 11.8% (inactive); and `O=C(O)c1ccccc1C(=O)Nc1nc(-c2ccccc2)cs1`, with -11.1% (inactive).
In the case of `O=C(Nc1ccc(N2CCOCC2)nc1)c1c(F)cccc1F` it was 55.5% (active).
In the case of `Cc1ccc(S(=O)(=O)N2CCC3(CC2)OCCO3)c(C)c1` it was 19.9% (inactive); in that of `O=C(NCCN1CCOCC1)c1c(F)c(F)c(F)c(F)c1F`, 33.6% (inactive).
Take `COc1cccc(CNS(=O)(=O)c2ccc3c(c2)N(C(C)=O)CCS3)c1`: the inhibition is -13.7% (inactive).
Then `CN(C)c1cccc(C(=O)N2CCC(n3nccc3NC(=O)C3CCOC3)CC2)c1` (centres undefined), with -1.93% (inactive); and `COc1ccc(C(=O)NC(=S)Nc2ccc(N3CCCC3)cc2)cc1OC`, with 11.5% (inactive).
Turning to `CCOC(=O)C1(Cc2cccc(OC)c2)CCN(C(C)COC)CC1` (centres undefined), the inhibition is -0.932% (inactive).
In the case of `COc1ccccc1-c1c(C)nn2c(C)c(C(C)=O)cnc12` it was 3.88% (inactive); in that of `O=C(O)c1ccc(/C=C2\SC(=S)N(NC(=O)c3ccc(Br)cc3)C2=O)cc1`, -9.68% (inactive).
In the case of `Cc1noc(NS(=O)(=O)c2ccc(N/C=C/C(=O)c3ccccc3)cc2)c1C` it was 71.6% (active).
In the case of `CCCCN(CCCC)CCNC(=O)CN1C(=O)COc2ccc(S(=O)(=O)N3CCOCC3)cc21` it was -2.7% (inactive); in that of `O=S(=O)(c1cc(Cl)ccc1Cl)N1CCN(Cc2ccco2)CC1`, -10.2% (inactive); in that of `CCOc1ccc(S(=O)(=O)N2CCC(c3ccccc3)CC2)cc1C(=O)O`, -1.98% (inactive).
For the compound `CCC(=O)Nc1cccc(NC(=O)CSc2nnnn2C2CCCC2)c1`, the inhibition was -2.63% (inactive).
Then `Oc1ccc(/C=N/Nc2ccc(C(F)(F)F)cn2)cc1O`, with 108% (active); and `COc1ccc2nc(NC(=O)[C@@H]3CCCN3C(=O)c3cccs3)sc2c1`, with 60.1% (inactive); and `COc1ccc(C2CC(c3cccs3)=NN2c2ccccc2)cc1` (centres undefined), with 83% (active).
Then `O=C(NNS(=O)(=O)c1ccc(F)cc1)c1ccc([N+](=O)[O-])cc1Cl`, with 30.1% (inactive).
Then `COc1cc(CC(=O)Nc2nc(-c3ccc(F)c(F)c3)cs2)cc(OC)c1OC`, with -5.98% (inactive).
Regarding `CN(CC(=O)NCc1ccncc1)S(=O)(=O)c1ccc(Br)cc1`, the inhibition is 9.73% (inactive).
As for `Cc1cccc(NC(=O)c2nc[nH]c2C(=O)NCC(=O)OCc2ccccc2)c1`, the inhibition is -6.49% (inactive).
In the case of `COc1ccc(S(=O)(=O)N2CCN(C(=S)NCC3CCCO3)CC2)cc1OC` (centres undefined) it was -11.6% (inactive); in that of `COc1cccc(CNS(=O)(=O)c2ccc3c(c2)CC(C)N3C(C)=O)c1` (centres undefined), -5.4% (inactive); in that of `CCC(=O)Nc1ccc(Nc2nc(Cl)nc(Nc3ccc(NC(=O)CC)cc3)n2)cc1`, 4.44% (inactive).
In the case of `O=C(Cn1ncc(N2CCCC2)c(Br)c1=O)c1ccc(Cl)cc1` it was 37.7% (active).
For the compound `Cc1[nH]n(-c2ccc(Cl)cc2)c(=O)c1/C=N/n1c(C)nc2ccccc2c1=O`, the inhibition is 38.2% (inactive).
Then `S=c1[nH]c(-c2cccs2)cn1-c1ccccc1`, with 58.2% (active); and `COc1cccc(-n2c(N)cc(=O)nc2SCC(=O)Nc2cc(C)on2)c1`, with 13.4% (inactive).

What is called inhibition is the relative decrease from the control value, in per cent.
